Among the data in PubChem BioAssay (NCATS) are Potency values, retold here.

Each structure is given as a SMILES string. Results filed as inconclusive are left out. A call without a number means that no potency is given here. The source made the active and inactive calls. Calls come from the whole dose curve; as a rule, active = well fitted cell-killing curve with a large enough effect; inconclusive = small, poorly fitted or top-dose-only effect; inactive = flat fitted curve, though single readings scatter.
Potency is the fitted concentration of half-maximal effect.

This test can be described thus: Cell Viability - LYMP2-008 (AID 980). Note: nearly all actives have a fitted effect of over 60% in size. The note with it: LYMP2-008 lymphoblastoid cell viability, qHTS; series mostly up to 92.2 µM. The source says: NIH Chemical Genomics Center [NCGC]
NIH Molecular Libraries Screening Centers Network [MLSCN]
National Institutes of Environmental Health Sciences [NIEHS]
National Toxicology Program [NTP]
We have developed a 1536-well cell-based assay for quantitative high throughput screening (qHTS) against a number of cell lines to determine in vitro cytotoxicity of small molecules. This particular assay uses a human lymphoblastoid cell line (LYMP2-008) purchased from Coriell Institute for Medical Research.
NCGC Assay Protocol Summary:
The CellTiter-Glo luminescent cell viability assay (Promega) is a homogeneous method to measure the number of viable cells in culture. The end point readout of this assay is based on quantitation of intracellular ATP, an indicator of metabolic activity, using the luciferase reaction. Luciferase catalyzes the oxidation of beetle Luciferin to oxyluciferin and light in the presence of ATP. The luminescent signal is proportional to amount of ATP present.
Using the CellTiter-Glo luminescent cell viability assay, the amount of cellular ATP was measured in the lymphoblastoid cell line with complete culture medium following compound treatment for 24 hours. The assay was performed in opaque white Kalypsys 1536-well plates. In the screen, tetraoctylammonium bromide was used as positive control. Library compounds were measured for their ability to cause acute toxicity in the cell line, as reflected by a decrease in intracellular ATP levels, in a concentration-dependent manner. […] AC50 values were determined from concentration-response data modeled with the standard Hill equation.
qHTS protocol for CellTiter Glo lymphoblastoid cellular assay
[Step] [Parameter] [Value] [Description]
1. Reagent; 5 uL; 2500 lymphoblastoid cells/well
2. Time; 5 hr; 37 C incubation
4. Controls; 23 nL; Tetraoctylammonium bromide 6.4pM to 92 uM
5. Time; 24 hr; 37 C incubation
6. Reagent; 5 uL; CellTiter Glo reagent
7. Time; 30 min; Room Temperature
8. Detection; Luminescence; Viewlux plate reader
Keywords: cell viability, cytotoxicity, lymphoblastoid cell line, luminescence, NTPHTS, NTPHTS_NCGC, NIEHS, DSSTox, MLSMR, MLSCN, NIH Roadmap, qHTS, NCGC
Consider `OCc1ccccc1`, for which the Potency result is “inactive”.
For the molecule `CCCCO`, the Potency result is “inactive”.
In the case of `CO`, the Potency result is “inactive”.
Consider `Oc1ccc(/C=C/c2cc(O)cc(O)c2)cc1`, for which the Potency result was “inactive”.
Turning to `C/C=C/C=C/C(=O)O`, the Potency result is “inactive”.
Consider `C[C@H](CCC(=O)O)[C@H]1CC[C@H]2[C@@H]3CC[C@@H]4C[C@H](O)CC[C@]4(C)[C@H]3C[C@H](O)[C@]12C`, for which the Potency entry is “inactive”.
In the case of `OC[C@H]1O[C@@H]2O[C@H]3[C@H](O)[C@@H](O)[C@@H](O[C@H]4[C@H](O)[C@@H](O)[C@@H](O[C@H]5[C@H](O)[C@@H](O)[C@@H](O[C@H]6[C@H](O)[C@@H](O)[C@@H](O[C@H]7[C@H](O)[C@@H](O)[C@@H](O[C@H]1[C@H](O)[C@H]2O)O[C@@H]7CO)O[C@@H]6CO)O[C@@H]5CO)O[C@@H]4CO)O[C@@H]3CO`, the Potency entry was “inactive”.
On to `ClC(Cl)Cl`, for which the Potency entry is “inactive”.
In the case of `CC1=CCC2CC1C2(C)C` (centres undefined), the Potency entry is “inactive”.
As to `CC(C)O`, the Potency result is “inactive”.
Regarding `CC1=CC(=O)NS(=O)(=O)O1`, the Potency result is “inactive”.
As for `CCCCC`, the entry is “inactive”; as for `COC(=O)c1ccccc1O`, “inactive”.
On to `Nc1ncnc2c1ncn2[C@H]1CC[C@@H](CO)O1`, for which the Potency entry was “inactive”.
With `c1ccc2ccccc2c1`, the Potency entry is “inactive”.
In the case of `CO/N=C(/C(=O)N[C@@H]1C(=O)N2C(C(=O)O)=C(COC(N)=O)CS[C@H]12)c1ccco1`, the Potency result was “inactive”.
In the case of `Cc1ncc[nH]1`, the Potency result was “inactive”.
As for `CCOC(C)OCC`, the Potency result was “inactive”.
In the case of `Cc1ccc(S(=O)(=O)O)cc1C`, the Potency result was “inactive”.
`C[C@H](CCC(=O)O)[C@H]1CC[C@H]2[C@@H]3[C@H](O)C[C@@H]4C[C@H](O)CC[C@]4(C)[C@H]3C[C@H](O)[C@]12C`: the Potency result was “inactive”.
For the molecule `CC[C@H]1OC(=O)[C@H](C)[C@@H](O[C@H]2C[C@@](C)(OC)[C@@H](O)[C@H](C)O2)[C@H](C)[C@@H](O[C@@H]2O[C@H](C)C[C@H](N(C)C)[C@H]2O)[C@](C)(O)C[C@@H](C)CN(C)[C@H](C)[C@@H](O)[C@]1(C)O`, the Potency entry was “inactive”.
On to `CC(C)(C)CC(C)(C)c1ccc(OCCO)cc1`, for which the Potency result is “inactive”.
For the molecule `O=P(O)(O)O`, the Potency result is “inactive”.
For `OCl`, the Potency result is “inactive”.
Consider `OCC(O)CO`, for which the Potency result is “inactive”.
For the molecule `Nc1ccc(N=Nc2ccccc2)c(N)n1`, the Potency result was “inactive”.
For `C=C1C(CCl)(CCl)C2(Cl)C(Cl)C(Cl)C1(Cl)C2(Cl)Cl` (centres undefined), the Potency was 31.6 µM (active).
As for `OB(O)O`, the entry is “inactive”; as for `Oc1cccc(O)c1O`, “inactive”; as for `NCCN`, “inactive”.
Consider `[O-][N+](=Nc1ccccc1)c1ccccc1`, for which the Potency result is “inactive”.
As for `Nc1nccs1`, the Potency result was “inactive”.
`O.O.O.O.O.O.O.O=S(=O)([O-])[O-].[Co+2]`: the Potency entry was “inactive”.
Turning to `NC(N)=O`, the Potency entry is “inactive”.
